This note sets out measurements from PubChem BioAssay.

Values joined by “and” are separate entries in the source; they are usually repeats but may differ in a detail not shown here. Identical values can stand only once. Inconclusive results are not listed. Active and inactive are the calls of the source.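 How the source made its calls, unless noted: active means normalized viability below 100% at a tested concentration; inactive means the rest.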

The term AC50 denotes the concentration giving half of the maximal activity seen. In general, viability refers to a read-out of living cells in per cent, often relative to untreated cells.

Assay [1] in a line: viability loss in pontine glioma line – cell-based, SU-DIPG-XXV, MIPE5.0, CellTiter-Glo, qHTS, dose response (AID 1347065; cut-off not given, nearly all actives have AC50 up to about 26 µM;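 further: cells exposed to compound for 48 hours before ATP readout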). The following applies: CellTiter-Glo ATP luminescence. On the technique in general: ATP-based viability assays read luminescence as a measure of living cells.
Assay [2] is described as follows: SU-DIPG-VI glioma cell viability, MIPE4.0 library, CellTiter-Glo luminescence, qHTS (AID 1347066; cut-off not given, nearly all actives have AC50 up to about 30 µM;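 further: cells exposed to compound for 48 hours before readout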). The following applies: CellTiter-Glo ATP luminescence.
The nature of assay [3]: SU-DIPG-XXV glioma cell viability, MIPE5.0 library, qHTS (AID 1347068; cut-off not given, nearly all actives have IC50 up to about 30 µM). For orientation: qHTS replaces the single test concentration by a dilution series.
A short description of assay [4]: sensitizers of A549 cells to miR-34 induction, primary screen, imaging, A549 dox-inducible miR-34, nuclei and caspase counts (AID 1347080;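 active means compounds whose cell count with miR-34 switched on is under 0.7 times the count with it off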). The following applies: A549 miR-34 inducible, Hoechst nuclei count, 48 h.
The nature of assay [5]: phospholipid biosynthesis inhibitors in animal cells, primary screen, cell-based, LOPAC library, screen 4 (AID 1347384; call rule not given here). The settings on record: phospholipid biosynthesis inhibition screen, at 10 µM.
Assay [6] in a line: survival rescue of mitochondrial mutant cells in low glucose, primary screen, MELAS cybrids, Rieske KO mouse fibroblasts, CellTiter-Glo (AID 1508586;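 active means mean z-score across replicates of 1.96 or higher in either the MELAS or the Rieske mutant cell line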;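 further: z relative to plate mean and SD of compound and empty wells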).
Assay [7] has as its target NAD(+) hydrolase SARM1 (Homo sapiens) (UniProt Q6SZW1). The assay can be described thus: SARM1 TIR NADase inhibitors, cell lysate, NAD-Glo luminescence (AID 1508614;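 active means compound whose remaining NAD level is above about 45 nM, limit read from the data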). The following applies: SAM-TIR HEK293T lysate NADase, at 1 µM, stronger effect = higher value.
The target in assay [8] is Mitogen-activated protein kinase 7 (Homo sapiens) (UniProt Q13164). The assay can be described thus: ERK5 transactivation activators in reporter cells, primary screen, cell-based, HTS (AID 1508626;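 active means luciferase signal above three times the same-plate solvent-only control wells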;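 further: luciferase driven by Gal4-ERK5 fusion binding five Gal4 sites before minimal TATA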). The settings on record: HeLa Gal4-ERK5 transactivation, 18 h, at 5 µM, stronger effect = higher value.
Assay [9] can be described thus: viability rescue of complex I mutant cybrids, primary screen, cell-based, galactose medium, ATP luminescence (AID 1645843;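 active means z-score of at least 1.8 in each of two replicates, scored against plate mean and spread of sample wells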;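 further: positive z means more ATP and so rescue of galactose-driven cybrid death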). The settings on record: complex I mutant cybrid cells, 72 h, stronger effect = higher value.
Assay [10] in a line: inhibitors of Cryptococcus chitosan production, flow cytometry, Cibacron Brilliant Red staining (AID 1347148; call rule not given here;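 further: compound exposure lasted three days at 37 degrees C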). The settings on record: Cryptococcus neoformans chitosan, stronger effect = lower value; at 10 µM unless noted. A general note: A flow cytometer gives signals particle by particle.
A short description of assay [11]: modifiers of HSF1 nuclear foci, imaging, Selleck Cancer Library (AID 1347162; in the data active means plate-normalised HSF1 focus index below about 0.46). The following applies: human cells, at 10 µM; SSMD: measured here: HSF1 foci SSMD mean; cell count: measured here: cell number; plate-normalised HSF1 focus index: stronger effect = lower value.
Assay [12] is described as follows: ovarian cancer cell viability with rucaparib, profiling panel, oncology-focused library, rucaparib conditional (AID 1508598). The settings on record: patient-derived ovarian cancer cells, CellTiter-Glo viability, 144 h, stronger effect = lower value.
A short description of assay [13]: JHH-DIPG-1 glioma cell viability, MIPE5.0 library, CellTiter-Glo luminescence, qHTS (AID 1347067; cut-off not given, nearly all actives have AC50 up to about 26 µM;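 further: cells exposed to compound for 48 hours before readout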). The settings on record: JHH-DIPG-1 glioma viability, CellTiter-Glo ATP luminescence.
Where [14] appears, read: stronger effect = lower value, cell number ratio, induced over uninduced.
Setting [15] is: measured here: relative caspase fold change +Dox/-Dox.
The mark [16] stands for this setting: measured here: total cells with miR-34 induction, stronger effect = lower value.
The mark [17] stands for this setting: measured here: total cells without miR-34 induction.
Where [18] appears, read: MELAS cybrid survival, CellTiter-Glo 48 h, stronger effect = higher value.
[19] abbreviates: Rieske KO mouse fibroblast survival, CellTiter-Glo 72 h.

Mitogen-activated protein kinase 7 (Homo sapiens), sequence (Q13164 whole entry, looked up, the tested form may be a part): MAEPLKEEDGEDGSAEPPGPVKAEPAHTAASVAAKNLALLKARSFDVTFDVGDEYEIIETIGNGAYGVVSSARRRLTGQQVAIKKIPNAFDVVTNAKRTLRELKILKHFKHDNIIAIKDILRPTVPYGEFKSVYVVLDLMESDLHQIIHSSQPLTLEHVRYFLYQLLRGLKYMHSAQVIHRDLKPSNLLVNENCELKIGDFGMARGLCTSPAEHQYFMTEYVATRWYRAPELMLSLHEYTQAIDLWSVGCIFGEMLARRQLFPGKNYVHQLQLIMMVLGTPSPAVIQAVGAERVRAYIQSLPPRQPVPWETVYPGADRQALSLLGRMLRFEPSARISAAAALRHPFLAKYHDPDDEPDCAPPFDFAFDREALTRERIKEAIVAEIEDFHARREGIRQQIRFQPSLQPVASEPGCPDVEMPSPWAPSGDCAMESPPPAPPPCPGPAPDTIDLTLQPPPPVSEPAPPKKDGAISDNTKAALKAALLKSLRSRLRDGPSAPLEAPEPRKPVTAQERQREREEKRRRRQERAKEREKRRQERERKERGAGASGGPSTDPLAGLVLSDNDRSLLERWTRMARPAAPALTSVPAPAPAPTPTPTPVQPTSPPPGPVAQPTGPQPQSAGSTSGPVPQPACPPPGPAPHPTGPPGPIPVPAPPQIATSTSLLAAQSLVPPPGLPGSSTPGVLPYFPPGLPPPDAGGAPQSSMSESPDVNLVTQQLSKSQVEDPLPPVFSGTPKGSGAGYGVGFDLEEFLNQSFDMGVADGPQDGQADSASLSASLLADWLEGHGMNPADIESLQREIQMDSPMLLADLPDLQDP
NAD(+) hydrolase SARM1 (Homo sapiens), sequence (Q6SZW1 whole entry, looked up, the tested form may be a part): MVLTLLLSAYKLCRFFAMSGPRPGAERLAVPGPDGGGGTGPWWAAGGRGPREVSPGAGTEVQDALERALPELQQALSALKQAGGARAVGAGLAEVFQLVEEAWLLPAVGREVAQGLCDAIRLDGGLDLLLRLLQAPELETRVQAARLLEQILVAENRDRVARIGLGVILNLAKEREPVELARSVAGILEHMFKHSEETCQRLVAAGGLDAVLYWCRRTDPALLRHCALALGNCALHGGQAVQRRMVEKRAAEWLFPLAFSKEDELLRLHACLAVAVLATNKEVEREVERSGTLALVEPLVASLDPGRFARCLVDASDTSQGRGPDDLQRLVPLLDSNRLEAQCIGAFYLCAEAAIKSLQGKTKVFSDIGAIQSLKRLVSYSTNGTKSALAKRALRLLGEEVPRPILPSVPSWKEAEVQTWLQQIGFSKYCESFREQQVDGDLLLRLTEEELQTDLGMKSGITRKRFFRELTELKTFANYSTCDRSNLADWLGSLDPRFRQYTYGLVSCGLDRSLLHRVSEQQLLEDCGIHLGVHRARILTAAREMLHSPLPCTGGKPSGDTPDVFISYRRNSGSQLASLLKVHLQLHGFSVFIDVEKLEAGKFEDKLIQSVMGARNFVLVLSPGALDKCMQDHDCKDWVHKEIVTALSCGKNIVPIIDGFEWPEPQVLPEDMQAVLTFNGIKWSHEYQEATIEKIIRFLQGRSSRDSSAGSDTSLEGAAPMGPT

For the compound `CC(=O)O[C@]1(C(C)=O)CC[C@H]2[C@@H]3C=C(Cl)C4=CC(=O)[C@@H]5C[C@@H]5[C@]4(C)[C@H]3CC[C@@]21C`, the AC50 in assay [1] was 33.2 µM (active). Further, the compound was called inactive in [2], in assay [3] and in assay [5]. Also, the fold change in [4] (setting [14]) was 0.956 (inactive) and 0.85 (inactive); in assay [4] (setting [15]), 1.52 and 2.1. Moreover, the cell count in assay [4] (setting [16]) is 8890 and 7970; in assay [4] (setting [17]), 9300 and 9380. The z-score was -0.4 (inactive) in assay [6] (setting [18]); -0.158 in assay [6] (setting [19]); 1.89 (inactive) and 0.36 (inactive) in assay [9]. The remaining NAD in [7] is 10 nM (inactive). The luciferase signal in assay [8] is 52 AU (inactive).
`COC(=O)Nc1nc2ccc(C(=O)c3cccs3)cc2[nH]1`: the concentration at half-maximal activity (AC50) in [1] is 0.118 µM (active); in assay [2], 3.72 µM (active). In assay [10], the fold fluorescence is 18.7 [at 165.9 µM] (inactive). For the same compound, in [11], the SSMD came out at 3.16. The same compound had a cell count in assay [11] of 6830. In addition, the plate-normalised HSF1 focus index in assay [11] was 1.2 (inactive). Further, the outcome in assay [5] was inactive. For the same compound, the z-score in [6] (setting [18]) is -0.757 (inactive) and 1.39 (inactive) and -3.68 (inactive); in [6] (setting [19]), 0.709 and -0.844 and -0.416; in [9], -0.685 (inactive) and -1.18 (inactive) and -0.46 (inactive). Also, the viability is 120% (inactive) in assay [12] (at 0.000305 µM, OCI-C5x cells, with rucaparib 10 µM, 100% = cells with rucaparib alone); 106% (inactive) in [12] (at 0.000305 µM, OCI-C5x cells, without rucaparib); 89% (active) in assay [12] (at 0.000305 µM, OCI-P5x cells, with rucaparib 20 µM, 100% = cells with rucaparib alone); 84.1% (active) in assay [12] (at 0.000305 µM, OCI-P5x cells, without rucaparib); 116% (inactive) in assay [12] (at 0.00122 µM, OCI-C5x cells, with rucaparib 10 µM, 100% = cells with rucaparib alone); 108% (inactive) in assay [12] (at 0.00122 µM, OCI-C5x cells, without rucaparib). The viability is 88% (active) in assay [12] (at 0.00122 µM, OCI-P5x cells, with rucaparib 20 µM, 100% = cells with rucaparib alone); 90.4% (active) in assay [12] (at 0.00122 µM, OCI-P5x cells, without rucaparib); 112% (inactive) in assay [12] (at 0.00488 µM, OCI-C5x cells, with rucaparib 10 µM, 100% = cells with rucaparib alone); 108% (inactive) in assay [12] (at 0.00488 µM, OCI-C5x cells, without rucaparib); 87.3% (active) in [12] (at 0.00488 µM, OCI-P5x cells, with rucaparib 20 µM, 100% = cells with rucaparib alone); 58% (active) in assay [12] (at 0.00488 µM, OCI-P5x cells, without rucaparib). The viability in assay [12] (at 0.0195 µM, OCI-C5x cells, with rucaparib 10 µM, 100% = cells with rucaparib alone) was 96.1% (active); in assay [12] (at 0.0195 µM, OCI-C5x cells, without rucaparib), 74% (active); in assay [12] (at 0.0195 µM, OCI-P5x cells, with rucaparib 20 µM, 100% = cells with rucaparib alone), 68.5% (active); in [12] (at 0.0195 µM, OCI-P5x cells, without rucaparib), 32.7% (active); in assay [12] (at 0.0781 µM, OCI-C5x cells, with rucaparib 10 µM, 100% = cells with rucaparib alone), 71.2% (active); in assay [12] (at 0.0781 µM, OCI-C5x cells, without rucaparib) it was 69.2% (active). Besides, the viability in assay [12] (at 0.0781 µM, OCI-P5x cells, with rucaparib 20 µM, 100% = cells with rucaparib alone) was 62.5% (active); in assay [12] (at 0.0781 µM, OCI-P5x cells, without rucaparib), 35.1% (active); in assay [12] (at 0.313 µM, OCI-C5x cells, with rucaparib 10 µM, 100% = cells with rucaparib alone) it was 89% (active); in assay [12] (at 0.313 µM, OCI-C5x cells, without rucaparib) it was 97.5% (active); in [12] (at 0.313 µM, OCI-P5x cells, with rucaparib 20 µM, 100% = cells with rucaparib alone), 77.5% (active); in assay [12] (at 0.313 µM, OCI-P5x cells, without rucaparib), 52.1% (active). In addition, the viability was 56.8% (active) in assay [12] (at 1.25 µM, OCI-C5x cells, with rucaparib 10 µM, 100% = cells with rucaparib alone); 60.1% (active) in [12] (at 1.25 µM, OCI-C5x cells, without rucaparib); 67.3% (active) in assay [12] (at 1.25 µM, OCI-P5x cells, with rucaparib 20 µM, 100% = cells with rucaparib alone); 48% (active) in assay [12] (at 1.25 µM, OCI-P5x cells, without rucaparib); 55.3% (active) in [12] (at 5 µM, OCI-C5x cells, with rucaparib 10 µM, 100% = cells with rucaparib alone); 38.7% (active) in [12] (at 5 µM, OCI-C5x cells, without rucaparib). Moreover, the viability in [12] (at 5 µM, OCI-P5x cells, with rucaparib 20 µM, 100% = cells with rucaparib alone) was 52.5% (active); in [12] (at 5 µM, OCI-P5x cells, without rucaparib), 14.7% (active).
As for `Oc1ccc(OCc2ccccc2)cc1`, the result in assay [1], in [2] and in assay [13] was inactive. Also, the fold change was 0.78 (inactive) and 0.903 (inactive) in assay [4] (setting [14]); 1.95 and 0.958 in assay [4] (setting [15]). In addition, the cell count was 2470 and 5720 in [4] (setting [16]); 3170 and 6340 in assay [4] (setting [17]). The z-score in [6] (setting [18]) is -0.263 (inactive) and 1.74 (inactive); in assay [6] (setting [19]), 0.599 and -0.357. In assay [7], the remaining NAD was 10 nM (inactive). Further, the luciferase signal in [8] was 64 AU (inactive).
As to `CCOC(=O)[C@H](CCc1ccccc1)N[C@@H](C)C(=O)N1CCC[C@H]1C(=O)O`, the result in assay [1], in [2] and in [13] was inactive. Moreover, the fold change is 0.896 (inactive) and 0.877 (inactive) and 0.886 (inactive) in [4] (setting [14]); 0.827 and 3.26 and 1.44 in assay [4] (setting [15]). In addition, the cell count in assay [4] (setting [16]) was 8260 and 11300 and 10300; in assay [4] (setting [17]), 9220 and 12900 and 11600. Moreover, the z-score is -1.03 (inactive) and -0.334 (inactive) in assay [6] (setting [18]); -0.133 and -0.361 in [6] (setting [19]); 0.27 (inactive) in assay [9]. The remaining NAD in [7] was 10 nM (inactive). Besides, in assay [8], the luciferase signal is 64 AU (inactive).
In the case of `C[N+]1(C)[C@@H]2CC(OC(=O)[C@H](CO)c3ccccc3)C[C@H]1[C@@H]1O[C@@H]12` (some centres undefined), the compound was classed as inactive in [1], in assay [2], in assay [13] and in assay [3]. For the same compound, in assay [7], the remaining NAD is 10 nM (inactive). Also, the luciferase signal in [8] was 32 AU (inactive).
